The results in this text go back to PubChem BioAssay AID463173 (ICCB-Longwood Screening Facility, Harvard Medical School, 2010).

Screen size: about 52,000 compounds; about 4,300 (8.3%) were called active. This is one part of a sample in which actives are shown more often than they occur. Values without a mark were called inactive. Cut-off read from the data, not from the text of the source: active = survival mostly below about 52% (no sharp cut-off); inactive = mostly above about 56%.

In the test the test system is DeltatarO mutant. In words: growth inhibition of S. aureus wild type versus tarO mutant, primary screen, teichoic acid synthesis inhibitors, RN4220, OD600 (AID 463173). The note with it: OD600, 18 h, active compounds read low, screened at 18.75 µg/mL (by protocol).
For the compound `CCOC(=O)c1sc2ncn(CC(=O)Nc3ccc(C)cc3Br)c(=O)c2c1C`, the survival was 66%.

In the case of `COc1ccc2c(Sc3ccccc3)c(C(=O)N3CCC(C)CC3)[nH]c2c1`, the survival was 69%. Turning to `COc1cccc(Cn2c(=O)cc(C)c3c(C)nn(C)c32)c1`, the survival was 89%. In the case of `CCCCNC(=O)CSc1nc2nc(C)c(Cc3c(F)cccc3Cl)c(C)n2n1` it was 31% (active); in that of `O=C1c2[nH]nc(-c3ccccc3O)c2C(c2cccc(O)c2)N1Cc1ccncc1` (stereo unspecified), 103%; in that of `CCCCN1C(=O)CN(C2CCCCCC2)C(=O)C1c1ccc(OCCC)c(OC)c1` (stereo unspecified), 66%. On to `CCc1ccccc1NC(=O)c1cc2c(Cl)nc3ccccc3c2s1`, for which the survival is 42% (active). As to `CCC(Cn1nnc2ccccc2c1=O)NC(=O)Nc1ccccc1Cl` (stereo unspecified), the survival was 85%. On to `CCSc1nc(-c2cccc(Cl)c2)nc2c1Cc1c(CO)cnc(C)c1O2`, for which the survival is 116%. On to `COc1cccc(NC(=O)CCc2c(C)nc3nc(CNC(=O)c4cccc(F)c4)nn3c2C)c1`, for which the survival was 76%. With `Cn1c(SCc2ccccc2)nnc1-c1ccccc1`, the survival is 93%.

As to `CCOc1cccc(C2Oc3nc(SC)nnc3-c3ccccc3N2C(C)=O)c1OC` (stereo unspecified), the survival was 59%. As to `Cc1nc2ccccc2n1C(C)c1ccccc1` (stereo unspecified), the survival was 77%. Take `O=C(NCCC1=CCCCC1)C1CC(O)CN1C(=O)Nc1ccccc1` (stereo unspecified): the survival is 87%.

In the case of `O=c1c2cc3c(cc2nc2sc(Nc4cccc([N+](=O)[O-])c4)nn12)OCO3`, the survival was 123%. In the case of `CCc1ccccc1NC(=O)N1CCN(c2cc(-c3noc(C)n3)ccc2C)CC1` it was 134%. On to `CCOCCCNC(=O)C(=O)Nc1c2c(nn1-c1ccc(OC)cc1)CSC2`, for which the survival was 83%.

`O=C(NCc1nc2ccccc2[nH]1)c1c(F)cccc1F`: the survival is 56%.

Consider `COc1ccc(NC(=O)CN(c2cc(C)cc(C)c2)S(=O)(=O)c2c(C)noc2C)cc1Cl`, for which the survival was 91%. For the compound `Cc1ccc(CSc2c(C)cnc3c2c(=O)n(C)c(=O)n3C)cc1`, the survival is 78%. Take `Cc1ccc(C=C2C(=O)N(C)C(=O)N(C)C2=O)cc1`: the survival is 82%. Turning to `CCN(c1ccccc1)S(=O)(=O)c1nnc(NC(=O)COc2cccc(C)c2)s1`, the survival is 107%. As to `O=C(CSc1oc(-c2ccco2)nc1S(=O)(=O)c1ccc(Br)cc1)c1ccc(Cl)cc1`, the survival was 52%.

As for `CCc1c(C)nc2cc(-c3ccc(OC)c(OC)c3)nn2c1NCC(C)(C)CN(C)C`, the survival is 98%.

Consider `Cc1cc(Nc2ccc(F)cc2)nc(-n2nc(C)cc2C)n1`, for which the survival was 70%. For the compound `CN(C)c1ccc(/C=N/NC(=O)c2ccccc2)cc1`, the survival was 95%. `CC(=O)N1Cc2ccccc2C(C)CC12CCCC2` (stereo unspecified): the survival was 119%.

In the case of `Cc1cccc(-c2nc3c(cnn3-c3ccccc3)c(=O)n2-c2cccc(Cl)c2)c1`, the survival is 44% (active).

On to `CCc1ccccc1NC(=O)C(=O)c1cc(C)n(-c2ccccc2F)c1C`, for which the survival is 87%. In the case of `Cc1oc(-c2ccc(Cl)cc2)nc1CN1CCCC(C(=O)NCCc2ccccc2)C1` (stereo unspecified), the survival is 44% (active). As for `COC(=O)c1c(NC(=O)C(C)Oc2ccc(Cl)cc2Cl)sc2c1CCCC2` (stereo unspecified), the survival is 46%.

For `COc1cc(NC(=O)c2cc3c(=O)n(Cc4cccs4)ccc3nc2C)cc(OC)c1OC`, the survival was 0% (active). As to `CC(=O)Nc1nonc1-c1nnc(SCc2ccc(C)cc2)n1C`, the survival was 48%.

Turning to `CCOC(=O)C1CCN(c2c(C(=O)c3ccc(OCC)cc3)cnc3ccc(OC)cc23)CC1`, the survival is 37%. With `COc1ccc(NC(=O)CN2C(=O)C(=O)c3ccccc32)c(OC)c1` the figure was 52% (active); with `COc1cccc(CNC(=O)CN(c2ccc(C)cc2)S(=O)(=O)N(C)C)c1OC`, 94%; with `CCN(CC)S(=O)(=O)c1ccc2c(c1)N(CC(=O)Nc1c(C)cccc1C)C(=O)C1CCCN21` (stereo unspecified), 89%. `Cn1nc(-c2ccc(C(=O)Nc3cccc(C(F)(F)F)c3)cc2)c2ccccc2c1=O`: the survival is 57%. As for `O=C1OC(Nc2ccccc2C(F)(F)F)c2ccccc21` (stereo unspecified), the survival is 45%. With `COc1cccc(C(=O)COC(=O)c2cc(-c3cccs3)nc3ccccc23)c1` the figure was 54%; with `Cc1ccccc1Nc1c(-c2ccc(Br)o2)nc2ccc(Cl)cn12`, 37% (active). As to `CCn1cc2nc(SCc3cccc(Cl)c3)n(Cc3ccc(C)cc3)c(=O)c2n1`, the survival was 44%. With `O=C(Nc1ccc2nc(SCC(=O)N3CCCC3)sc2c1)c1ccc(Br)cc1`, the survival was 92%. With `O=C(CCS(=O)(=O)c1nc(-c2cccs2)cc(C(F)(F)F)n1)Nc1ccc(F)c(Cl)c1` the figure was 67%; with `Cc1ccc(C)c(Cn2c(=O)n(-c3ccc(Cl)cc3)c(=O)c3c(C)c(C)sc32)c1`, 76%; with `O=S(=O)(c1ccc2nc(Nc3ccc(Br)cc3F)ccc2c1)N1CCCCC1`, 70%. Consider `CN1C(=O)/C(=C2/SC(=S)N(c3cccc(O)c3)C2=O)c2ccccc21`, for which the survival is 54%. As to `Cc1cc(C)cc(OCC(=O)Nc2c(C(=O)c3ccccc3)oc3ccccc23)c1`, the survival was 92%. In the case of `CCSc1ncc(Cl)c(C(=O)Nc2c(C(=O)Nc3cccc(C)c3)oc3ccccc23)n1` it was 109%.

Take `Cc1ccc(C)c(NC(=O)c2cnn(-c3cccc(F)c3)c2C2CCN(C(=O)OC(C)(C)C)CC2)c1`: the survival is 122%. For `Cc1nc2sc(C)c(C)n2c(=O)c1S(=O)(=O)N1CCN(c2ccccc2F)CC1`, the survival is 68%. In the case of `CCOc1ccc(C(=O)NC2CCN(C(=O)NCc3ccccc3)CC2)cc1` it was 84%.

For `CCOC(=O)c1[nH]c2ccccc2c1NC(=O)c1ccccc1OCC`, the survival is 68%. With `CC1CN(C(=O)N2CCC(C(=O)NCCCc3ccccc3)CC2)c2cc(Cl)ccc2O1` (stereo unspecified), the survival is 56%. Turning to `CCN(CC)c1nc(-c2ccc(C(C)(C)C)cc2)nc2ccccc12`, the survival is -1% (active). In the case of `CN(C)S(=O)(=O)c1ccc(S(=O)(=O)N(CC(=O)Nc2ccccc2)C2CC2)cc1` it was 94%.

`COc1ccccc1CNC(=O)NCc1noc2ccc(C)cc12`: the survival was 56%. With `O=C1SC(Nc2ccc(Cl)cc2)C(=O)N1Cc1ccccc1` (stereo unspecified), the survival was 107%. As to `COc1ccc(-c2noc(CNC(=O)c3ccc(OC)cc3OC)n2)cc1`, the survival was 62% (active).

As to `COc1ccc(-c2cc(=O)c3cc(OCC(=O)OC(C)C)ccc3o2)cc1`, the survival is 124%. Regarding `Cc1ccc(-c2nc(S(=O)(=O)c3ccc(C)cc3)c(SCC(=O)Nc3ccc(F)cc3)o2)cc1`, the survival was 58%. In the case of `CCc1ccc2occ(CC(=O)Nc3c(C(=O)c4ccccc4)oc4ccccc34)c2c1`, the survival is 95%. As to `Cc1ccc(CNC(=O)CCSCc2ccccc2F)cc1`, the survival is 78%.

As for `Cc1cc(C)cc(Nc2ncnc3sc4c(c23)CCCC4)c1`, the survival was 0% (active). On to `Cc1cc(NC(=O)c2cc(-c3ccc(Br)cc3)on2)nn1Cc1ccc(Cl)cc1`, for which the survival was 155%. On to `CCOC(=O)c1cc2sccc2n1CC(=O)NC1CCC(C)CC1` (stereo unspecified), for which the survival was 95%. For `CC(CN=CC1=C(O)CC(C)(C)CC1=O)N=CC1=C(O)CC(C)(C)CC1=O` (stereo unspecified), the survival was 101%.

As for `CCc1ccccc1NC(=O)c1ccc2c(c1)N(Cc1cc(C)ccc1C)C(=O)c1ccccc1S2(=O)=O`, the survival is 84%. In the case of `O=C(COc1ccc(F)cc1)NCCc1nc2ccccc2[nH]1` it was 57% (active); in that of `CCCCN(C)CC(O)Cn1cc(/C=C/C(=O)c2ccc(OC)c(OC)c2)c2ccccc21` (stereo unspecified), 67%; in that of `CCc1cccc(C)c1Nc1c(-c2ccc(F)cc2)nc2sccn12`, 35%. Take `Cc1cccc(OCCn2nnc3sc4c(c3c2=O)CCCC4)c1`: the survival is 65%. In the case of `CC1CCN(c2nnc(-n3cccc3CNc3cccc(F)c3)s2)CC1`, the survival is 93%. Regarding `CC(NC(=O)C(=O)Nc1c2c(nn1-c1ccccc1)CSC2)c1ccccc1` (stereo unspecified), the survival is 61%. As for `CN(Cc1ccccc1)C(=O)Cn1ncc2c3ccccc3n(Cc3cccc(Cl)c3)c2c1=O`, the survival was 90%.

`CCCS(=O)(=O)N1CCCC(C(=O)NCCCOC)C1` (stereo unspecified): the survival was 77%. In the case of `CCc1ccc(NC(=O)CN2CCSc3ccc(S(=O)(=O)N4CCCC4)cc32)cc1` it was -4% (active); in that of `CC(C)c1ccc(OCC(=O)N(Cc2cccs2)C2CCS(=O)(=O)C2)cc1` (stereo unspecified), 51% (active).

Turning to `Cc1ccc(NC(=O)N2CCc3cc(S(=O)(=O)N4CCC(C)CC4)ccc32)cc1F`, the survival is 105%. For the compound `COc1ccc(OC)c(C2C(C(=O)N3CCCCC3)=C(C)Nc3nc4ccccc4n32)c1` (stereo unspecified), the survival was 63%. Regarding `COc1ccc(C(=O)Nc2cccc(-c3cn4ccsc4n3)c2)c(OC)c1`, the survival was 70%. As to `Cc1cc(NC(=O)C2CCCN(S(=O)(=O)c3ccc(Br)s3)C2)ccc1Br` (stereo unspecified), the survival was 68%. In the case of `CCOc1cc(-c2nc(-c3ccc(-c4ccc(OC)cc4)nc3OC)no2)cc(OCC)c1OCC` it was 75%; in that of `COc1ccc(Nc2ncnc3onc(C)c23)cc1Cl`, 87%. Take `O=C(CC1(O)C(=O)N(CCc2ccccc2)c2ccc(Br)cc21)c1ccccc1` (stereo unspecified): the survival was 25% (active). With `COc1ccc(-c2cc(C(F)(F)F)n3nc(-c4ccc(Cl)cc4)cc3n2)cc1OC`, the survival is 48%. Regarding `CCOc1ccc(CNC(=O)CCCn2c(=O)c3cccn3c3ccc(F)cc32)cc1`, the survival is 41% (active). Regarding `CCc1ccc(OCC2c3cc(OC)c(OC)cc3CCN2C(=O)Cc2ccc(OC)c(OC)c2)cc1` (stereo unspecified), the survival was 76%. On to `Cc1ccccc1CNC(=O)c1ccc(CS(=O)Cc2ccc(Cl)cc2)o1` (stereo unspecified), for which the survival is 79%.

With `CCN(CCCNC(=O)CN1N=C(c2ccc(C)cc2)CCC1=O)c1ccccc1`, the survival was 0% (active). As for `COCCCNC(=O)c1ccc(-n2c(-c3ccccc3)cc3c2CCCC3)cc1`, the survival is 70%. Turning to `Cc1ccc(S(=O)(=O)Nc2cc3c(cc2C)n(C)c(=O)c(=O)n3C)cc1`, the survival was -2% (active). In the case of `COc1cc(C2NC(=O)NC(C)=C2C(=O)Nc2cc(C)cc(C)c2)ccc1O` (stereo unspecified) it was 38% (active); in that of `CCCS(=O)(=O)Nc1cc(-c2cn3ccc(C)cc3n2)ccc1C`, 78%. `CC(=O)c1sc2c(c1C)c(=O)n(-c1ccc(Cl)cc1)c(=O)n2Cc1cc(=O)n2cc(Cl)ccc2n1`: the survival is 58%. Turning to `Cc1ccc(NC(=O)N2CCc3c(sc4c3CCCC4)C2c2ccccc2)cc1F` (stereo unspecified), the survival is 102%.
